The structures appear in SMILES notation. Counter-ions that a name gives are not always drawn.

The test system of this assay is Danio rerio larvae (5 dpf). Kind of assay: 1-h baseline activity (% time moving, periods 1-6) minus DMSO control (percentage points); higher = more locomotor activity than DMSO larvae. To be noted: 10 µM; exposure time: 3 h pre-incubation + 3 h imaging. The method, then: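 Wild-type 5 dpf zebrafish larvae (n=48 per drug, 96-well plates, 28.5 °C) were exposed to Tocris FDA-approved library compounds at 10 µM (0.1% DMSO) for 3 h before and 3 h during imaging. Images were taken every 6 s during visual (moving coloured lines) and acoustic stimuli, and larvae were tracked with the DeepLabCut-based Z-LaP Tracker. Each behavioural measure is the treated-group mean minus the DMSO vehicle control mean (n=844), in percentage points. This mapping covers compounds with 4-character plate codes.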
`CC(C)C[C@H]1C(=O)N2CCC[C@H]2[C@]2(O)O[C@](NC(=O)[C@@H]3C=C4c5cccc6[nH]c(Br)c(c56)C[C@H]4N(C)C3)(C(C)C)C(=O)N12` [Bromocriptine mesylate]: the 1-h baseline activity is 16.1.

Consider `CC[C@@H](C(N)=O)N1CCCC1=O` [Levetiracetam], for which the 1-h baseline activity was 5.78.

Regarding `CN1C[C@H](C(=O)N[C@]2(C)O[C@@]3(O)[C@@H]4CCCN4C(=O)[C@H](Cc4ccccc4)N3C2=O)C[C@@H]2c3cccc4[nH]cc(c34)C[C@H]21` [Dihydroergotamine mesylate], the 1-h baseline activity is 1.07.

As to `N[C@@H]1C[C@H]1c1ccccc1` [Tranylcypromine hydrochloride], the 1-h baseline activity was -14.7.

Consider `C=CCN1C[C@H](C(=O)N(CCCN(C)C)C(=O)NCC)C[C@@H]2c3cccc4[nH]cc(c34)C[C@H]21` [Cabergoline], for which the 1-h baseline activity is -9.92.

On to `Cc1cccc([C@H](C)c2c[nH]cn2)c1C` [Dexmedetomidine hydrochloride], for which the 1-h baseline activity was -27.3.

For `COc1cc2c(cc1OC)C1CC(=O)C(CC(C)C)CN1CC2` (stereo unspecified) [Tetrabenazine], the 1-h baseline activity is -0.785.

Turning to `O=c1[nH]c2ccccc2n1C1CCN(CCCC(c2ccc(F)cc2)c2ccc(F)cc2)CC1` [Pimozide], the 1-h baseline activity was -18.2.

Regarding `CC(O)(CS(=O)(=O)c1ccc(F)cc1)C(=O)Nc1ccc(C#N)c(C(F)(F)F)c1` (stereo unspecified) [Bicalutamide], the 1-h baseline activity is 3.

For the compound `CCN(C)C(=O)Oc1cccc([C@H](C)N(C)C)c1` [Rivastigmine tartrate], the 1-h baseline activity is 7.3.

`C=C1C[C@@H]2[C@H](CC[C@]3(C)C(=O)CC[C@@H]23)[C@@]2(C)C=CC(=O)C=C12` [Exemestane]: the 1-h baseline activity was -19.5.

Values taken from the supplement of paper PMC9950053.
